The values below come from PubChem BioAssay AID1671189 (National Center for Advancing Translational Sciences (NCATS), 2021).

The whole screen tested about 1,100 compounds, of which about 70 (6%) were called active. A call without a number means that no potency is given here. Another 22% or so got no clear call; they are omitted. Calls follow the shape of the dose curve; as a rule, active = well fitted curve in the direction sought with a large enough effect; inconclusive = small, poorly fitted or top-dose-only effect, or another doubt; inactive = no such curve, though single readings can be large or run the other way. The full list was thinned out, with actives kept by preference.
Potency is read from the fitted curve at half-maximal effect.

This assay deals with Polyunsaturated fatty acid lipoxygenase ALOX12 (Homo sapiens) (UniProt P18054). Description: Confirmatory qHTS assay for inhibitors of human arachidonate 12S-lipoxygenase (ALOX12): Round 2. Conditions: purified human 12-LOX, xylenol orange absorbance; series mostly up to 125 µM. The procedure, abridged: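 Purified human enzyme (150 nM) in 25 mM Hepes, 0.01% Triton X-100, pH 7.0, preincubated 15 min with compound, then 40 uM arachidonic acid for 30 min at room temperature. Hydroperoxide detected by Fe-XO, read as 573/405 nm absorbance ratio.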
Sequence of Polyunsaturated fatty acid lipoxygenase ALOX12 (Homo sapiens) (P18054 whole entry, looked up): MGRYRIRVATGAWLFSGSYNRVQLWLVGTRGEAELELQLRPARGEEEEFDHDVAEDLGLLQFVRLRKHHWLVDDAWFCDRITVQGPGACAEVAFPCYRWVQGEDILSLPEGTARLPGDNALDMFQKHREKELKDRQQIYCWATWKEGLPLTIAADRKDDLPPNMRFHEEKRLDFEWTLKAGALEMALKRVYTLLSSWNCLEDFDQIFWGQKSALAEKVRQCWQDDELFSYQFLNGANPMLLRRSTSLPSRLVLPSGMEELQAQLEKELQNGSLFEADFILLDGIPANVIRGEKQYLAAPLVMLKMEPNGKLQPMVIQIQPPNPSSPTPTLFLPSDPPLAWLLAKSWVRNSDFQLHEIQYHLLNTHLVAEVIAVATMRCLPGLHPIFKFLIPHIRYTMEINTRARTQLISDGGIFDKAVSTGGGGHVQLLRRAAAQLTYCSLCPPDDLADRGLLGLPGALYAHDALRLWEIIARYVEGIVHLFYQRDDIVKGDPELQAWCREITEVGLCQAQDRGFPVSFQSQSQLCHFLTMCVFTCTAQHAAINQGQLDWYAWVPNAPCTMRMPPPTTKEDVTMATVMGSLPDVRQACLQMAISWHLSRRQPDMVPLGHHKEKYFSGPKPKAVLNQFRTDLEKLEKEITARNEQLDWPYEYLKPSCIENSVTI
As to `CCOCCCNc1ncnc2c1CN(C1CCCNCC1)C(=O)CN2C` (centres undefined), the Potency entry was “inactive”.

Consider `O=C(c1ccccc1F)N1CCn2c(nnc2C2CCNCC2)C1`, for which the Potency entry is “inactive”. For `O=C1Nc2ccccc2CC12CN(CC1CCCC1)C2`, the Potency result is “inactive”. With `CCOCCNc1ncnc2c1CN(C1CCNCC1)C(=O)CN2C` the entry was “inactive”. With `CCOCCCNc1ncnc2c1CN(C1CCNCC1)C(=O)CN2C` the entry was “inactive”; with `O=C(c1ccc(Cl)cc1)N1CC2(CCN(Cc3ccc(Cl)cc3)C2)Cc2ccccc21` (centres undefined), 1.56 µM (active); with `CN1CC(=O)N(C2CCNCC2)Cc2c(NCCc3cccc(F)c3)ncnc21`, “inactive”. With `O=C(NCc1ccncc1)c1cc(C2CC2)nc2c1c(C1CCCN1)nn2-c1ccccc1` (centres undefined) the entry was “inactive”. In the case of `O=C1NCc2ccccc2CC12CCN(Cc1c(F)cccc1F)C2` (centres undefined), the Potency entry was “inactive”.

On to `CCC(=O)N1Cc2ccccc2CC2(CCCN(CC3CCNCC3)C2)C1` (centres undefined), for which the Potency result is “inactive”.

With `CN1CC(=O)N(C2CCCNC2)Cc2c(NCC3CCCCCC3)ncnc21` (centres undefined), the Potency result is “inactive”. For `Cc1cc(C)cc(-c2ccc(CN3CCCC(c4nc5ccc(F)cc5c(=O)[nH]4)C3)cc2)c1` (centres undefined), the Potency entry was “inactive”.

`COc1ccc(CN2CCCC23Cc2ccccc2CNC3=O)c(O)c1` (centres undefined): the Potency entry was “inactive”. Consider `Cc1cc(C(=O)NCc2ccc(F)cc2)c2c(C3CCNC3)noc2n1` (centres undefined), for which the Potency result was “inactive”. With `COc1ccc(CN2Cc3[nH]cnc3C[C@H]2c2nc(-c3ccncc3)no2)cc1` the entry was “inactive”; with `Cc1cccc(CN2CCN(Cc3nc(-c4ccco4)oc3C)C(C)C2=O)c1` (centres undefined), “inactive”.

In the case of `CN1CCCC2(Cc3ccccc3CN(C(=O)c3ccc(Cl)cc3)C2)C1` (centres undefined), the Potency entry was “inactive”. With `COC(=O)[C@@H]1Cc2nc[nH]c2CN1C1CCOCC1` the entry was “inactive”; with `CCOC(=O)N1CCC(N2CCCC(CCC(=O)Nc3ccc(OC)c(Cl)c3)C2)CC1` (centres undefined), 12.6 µM (active). With `Nc1ccccc1CN1CCCC2(Cc3ccccc3CNC2=O)C1` (centres undefined) the entry was “inactive”; with `CC(C)C(=O)N1Cc2ccccc2CC2(CCCCN2CC2CCNC2)C1` (centres undefined), “inactive”. With `Cc1ccc(CN2CCc3oc(C)c(C(=O)N4CCSCC4)c3C2)cc1` the entry was “inactive”; with `CNC(=O)[C@@H](C1CCCCC1)N1CCC[C@H]1C(=O)N1CCC1`, 15.8 µM (active); with `C#CCN(C)C(=O)[C@@H]1CCCN1[C@H](CC(C)C)C(=O)NC`, “inactive”.

For `O=C(c1ccc(Cl)cc1)N1CC2(CCCN(Cc3ccccn3)C2)Cc2ccccc21` (centres undefined), the Potency entry is “inactive”. With `Cc1ccc(CN2CCC3(Cc4ccccc4CNC3=O)C2)cc1C` (centres undefined) the entry was “inactive”; with `O=C(c1ccccn1)N1CCn2c(nn(-c3ccc(Cl)cc3)c2=O)C1`, “inactive”; with `CC(C)(N)C(=O)N1CCCC(N2CCN(Cc3ccc4c(c3)OCO4)CC2)C1` (centres undefined), “inactive”.

As to `O=C1Nc2ccccc2CN(CC2CCCCC2)C12CCNCC2`, the Potency is 49.4 µM (active).

As to `O=C(c1cc(-c2ccco2)nn1-c1cccc(Cl)c1)N1CCCCC1`, the Potency was 9.68 µM (active). With `Cn1ccnc1C(O)c1cc2n(n1)CCN(S(=O)(=O)C1CC1)C2` (centres undefined) the entry was “inactive”; with `CC(=O)N1CC2(CCCN(CC3CCCCC3)C2)Cc2ccccc21` (centres undefined), “inactive”; with `C1CNCC(c2nc(C3CCOCC3)no2)C1` (centres undefined), “inactive”. With `CC(=O)Nc1ccc(CN2CCC(c3nc4ccc(C)cc4c(=O)[nH]3)CC2)cc1` the entry was “inactive”; with `Cc1ccc(-c2ccccc2CN)c(C)c1`, “inactive”.

For the compound `CCOc1ccccc1CN1CCCCC12Cc1ccccc1CNC2=O` (centres undefined), the Potency result was “inactive”. With `CC(C)Nc1ncnc2c1CN(C1CCCNC1)C(=O)CN2C` (centres undefined) the entry was “inactive”. With `NCc1cccc(-c2cc(C(F)(F)F)ccc2Cl)c1` the entry was “inactive”; with `Cc1noc(C)c1C(=O)N1Cc2ccccc2CC2(CCCN(CC3CCNC3)C2)C1` (centres undefined), “inactive”; with `N#Cc1ccc(CN2CCn3c(nn(-c4cccc(Cl)c4)c3=O)C2)cc1`, “inactive”. With `O=C(O)CCC(=O)N1Cc2ccccc2CC2(CCCN2CC2CCNC2)C1` (centres undefined) the entry was “inactive”; with `CCc1nc2c(c(-c3ccc(OC)cc3)n1)CCN(Cc1ccc(OC)cc1)CC2`, “inactive”.

Take `O=C(c1ccc(C(F)(F)F)cc1)N1CCC2(CC1)C(=NC1CCCCC1)NC(=O)N2c1cc(F)cc(F)c1`: the Potency result is “inactive”.

Take `CCCCc1ncc(-c2nccn2C2CCNC2)[nH]1` (centres undefined): the Potency result was “inactive”. With `CCC(CC)Nc1ncnc2c1CN(C1CCCNCC1)C(=O)CN2C` (centres undefined) the entry was “inactive”; with `CC(C)NC(=O)N1CCC2(CC1)CN(C(=O)Cc1c[nH]c3ccccc13)CCO2`, “inactive”; with `O=C(N1CCOCC1)N1CCCC1c1nnc2n1CCNC2` (centres undefined), “inactive”. With `Cc1n[nH]c(C)c1CN1CCC2(CC1)CCN(C1CCOCC1)CC2CO` (centres undefined) the entry was “inactive”; with `O=C(N1CCCC1)N1CCN(c2ccc(Cl)nn2)C(=O)C1`, “inactive”; with `Cn1nc(C2CCCN2)c2c(C(=O)NCc3ccc(F)cc3)cc(C3CC3)nc21` (centres undefined), “inactive”. With `O=C(C1CCCC1)N1Cc2ccccc2CC2(CCN(Cc3ccncc3)C2)C1` (centres undefined) the entry was “inactive”; with `Cc1nc(N2CCC(C(=O)NCc3ccc(C(C)C)cc3)CC2)cc(C(F)(F)F)n1`, “inactive”; with `CCC(=O)NC(c1cccs1)c1cc([N+](=O)[O-])c2cccnc2c1O` (centres undefined), 6.11 µM (active). Consider `O=[S+]([O-])(Nc1ccc(N2CCNCC2)cc1)c1ccc(NCc2ccc(Cl)cc2O)cc1`, for which the Potency is 21.7 µM (active). With `CCC(=O)NC(c1cc(Cl)c2cccnc2c1O)C(C)C` (centres undefined) the figure was 10.9 µM (active); with `O=C(C1CCCC1)N1CC2(CCN(Cc3ccc(Cl)cc3)C2)Cc2ccccc21` (centres undefined), 6.22 µM (active). With `CC(=O)NC(c1cccs1)c1cc(Br)c2cccnc2c1O` (centres undefined) the entry was “inactive”; with `Fc1ccc(OC2CN(Cc3ccc(C(F)(F)F)cc3)C2)cc1F`, “inactive”; with `COc1ccc(N2CC3CCC(C2)N3Cc2cccc(Cl)c2)cc1`, “inactive”. With `CC(NC(=O)C1CCN(c2cc(C(F)(F)F)ncn2)CC1)c1ccccc1` (centres undefined) the entry was “inactive”.

Consider `O=C1NCc2ccccc2CC12CCN(Cc1ccc(Cl)cc1)CC2`, for which the Potency entry was “inactive”. Regarding `CC(=O)NCCC(=O)N1Cc2ccccc2CC2(CCCN2CC2CCNCC2)C1` (centres undefined), the Potency result was “inactive”. With `Cc1cc(C(=O)NC2CC2)c2c(C3CCNCC3)noc2n1` the entry was “inactive”; with `O=C1NCc2ccccc2CC12CCN(Cc1cccc(Br)c1)C2` (centres undefined), “inactive”.
